Screening data (PubChem)
Efflux pump mplx: inhibitors of Candida efflux pumps in yeast, primary screen, S. cerevisiae, Nile Red, multiplex; AID 485275, 2010; inhibition, % at 10 µM; S. cerevisiae Candida pump triplex; actives 0.44% (n = 330,000);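 active = plate passing quality check with inhibition over a set limit, or well fluorescence over plate mean plus 4 SD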;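 also: Nile Red retained in pooled yeast measured as flow cytometry median fluorescence; 0% = buffer negative control and 100% = Enniatin B positive control; higher means more Nile Red kept so more efflux inhibition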
Cardio protect: cardioprotection against H2O2-induced cell death, primary screen, uHTS, H9c2 cells, ATPLite luminescence. H9c2 cardiomyocytes, H2O2 injury protection, 2 h. protection from H2O2 cell death, % at 20 µM. actives 0.63% (n = 360,000);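 active = compounds giving at least 50% protection of heart cells from peroxide-induced death in the single-dose screen, raw or plate-pattern-corrected value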;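 also: 0% = DMSO wells with peroxide and 100% = DMSO wells without peroxide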
Cl transport mod: KCC2 cotransporter modulators, thallium flux, primary screen, cell-based, HEK293 KCC2, FluoZin-2 fluorescence, MLSMR; Solute carrier family 12 member 5 (Homo sapiens), Q9H2X9; KCC2 cells, thallium flux FluoZin-2 fluorescence; B-score of Tl+ flux slope (higher = more flux/activation; lower = inhibition) at 10 µM; actives 2.2% (n = 190,000); AID 1456, 2008;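 active = thallium flux slope and its plate-corrected score both differing from the plate sample mean at a set confidence after two filtering rounds, in either direction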;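 also: slope of fluorescence scaled to starting intensity during 10 to 20 s after thallium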
Calb FLC: C. albicans growth inhibition with fluconazole, primary screen, CaCi-2 strain, Alamar Blue fluorescence | C. albicans CaCi-2 (fluconazole-resistant clinical isolate) + fluconazole, 48 h | growth inhibition, % (concentration not given with the values) | actives 0.57% (n = 300,000) | AID 1979, 2009;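 active = growth inhibition above about 58% in most replicates, limit read from the data, passing the limit was not always enough; inconclusive = exactly half the replicates above a set limit; inactive = most replicates below a set limit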;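 also: all wells also contain fluconazole at 8 µg/ml as a sub-toxic cotreatment; 0% = median of DMSO wells and 100% = median of geldanamycin control wells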
PHOSPHO1 inh: PubChem AID 1565 | recombinant PHOSPHO1, absorbance phosphatase assay | inhibition, % at 13.3 µM | Phosphoethanolamine/phosphocholine phosphatase (Homo sapiens), Q8TCT1 | actives 1.1% (n = 290,000); in the data active = inhibition above about 60%
Target sequence (Q8TCT1 whole entry, looked up): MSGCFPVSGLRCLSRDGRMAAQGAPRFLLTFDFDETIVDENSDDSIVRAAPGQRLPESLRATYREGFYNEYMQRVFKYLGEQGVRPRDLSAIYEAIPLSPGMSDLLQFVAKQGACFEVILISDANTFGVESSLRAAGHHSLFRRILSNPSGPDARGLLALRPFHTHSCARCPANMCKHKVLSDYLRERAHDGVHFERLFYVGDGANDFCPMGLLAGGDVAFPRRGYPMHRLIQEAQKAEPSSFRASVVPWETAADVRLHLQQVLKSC
Active calls of the source: *; ? = inconclusive; / = no result shown. Compounds with a hit are over-represented: about 3.3% of the library has one in this group of screens.

SMILES	Efflux pump mplx	Cardio protect	Cl transport mod	Calb FLC	PHOSPHO1 inh
COc1cc(/C=N\NC(=O)C(C)(C)O)ccc1OC/C=C/c1ccccc1	0	4	/	-24	11
CC(C)C(NC(=O)c1ccc(C(C)(C)C)cc1)C(=O)NCC1(N(C)C)CCCCC1 (centres undefined)	0	0	/	-7	31
COc1ccc(CNC(=O)C(c2cccs2)N(Cc2ccco2)C(=O)Cc2cccs2)cc1 (centres undefined)	0	63*	-0.085	2	2
COc1ccc(C2C(C(C)=O)=C(O)C(=O)N2c2ccc(F)cc2)cc1 (centres undefined)	0	-1	/	16	/
CC(=O)c1ccc(NC(=O)c2ccc([N+](=O)[O-])o2)cc1	0	-6	/	6	29
Cc1cc(NC(=O)c2ccc([N+](=O)[O-])o2)ccc1NC(=O)c1ccco1	/	-23	-1.4	58*	22
COc1cc2c(cc1OC)CN(c1ccc(C(N)=O)cc1[N+](=O)[O-])CC2	0	-3	/	18	17
O=[N+]([O-])c1ccc(-c2cn3c(n2)SCC3)cc1	0	-16	/	-8	/
OCc1ccccc1OCCOc1ccc(Cl)c2cccnc12	0	-2	-2.2	15	-18
Cc1ncc(CO)c2c1Oc1nc(-c3ccccc3)nc(SCC(=O)N3CCOCC3)c1C2	1	33	/	-31	33
CC(C)CC1NC(=O)N(CC(=O)Nc2cccc(Br)c2)C1=O (centres undefined)	0	0	/	/	/
Cc1ccc([N+](=O)[O-])cc1NC(=O)c1cccnc1	0	7	/	-2	19
COc1ccc(C(=O)COC(=O)Cc2n[nH]c(=O)c3ccccc23)c(OC)c1	0	62*	/	5	/
CN(CCOc1ccccc1)C(=O)c1ccc(N2CCCC2)c([N+](=O)[O-])c1	0	-8	/	-4	-20
COc1cc(/C=C/c2ccc3cccc(O)c3n2)cc(Br)c1OC	0	80*	/	1	54
Cc1ccc(CCNC(=O)C2CCCN(c3ncnc4c3nc3n4CCCCC3)C2)cc1 (centres undefined)	0	3	/	-3	80*
CC(O)c1n(C)c(Cl)c[n+]1C (centres undefined)	0	-3	1.7	1	79*
Cc1ccc(S(=O)(=O)CNC(=S)c2cccc(C)c2)cc1	1	-1	-0.19	15	90*
Nc1c(-c2ccc3c(c2)OCCO3)oc2ccccc2c1=O	0	-6	/	7	19
CCn1c(C)nc2cc(C(=O)NNC(=S)Nc3ccc(Cl)cc3Cl)ccc21	0	-3	-0.47	95*	4
CCCCN(C)C(=O)CNC(=O)c1nn(-c2ccc(OC)cc2OC)c(=O)c2ccccc12	0	0	/	25	23
O=C(N/N=C/c1c(Cl)cccc1Cl)c1n[nH]c2c1CCCC2	0	-3	-0.07	-10	6
COC(=O)C1=C(C)NC(C)=C(C(=O)OC)C1c1cc2cc(C)ccc2[nH]c1=O	0	3	1.4	-1	13
Cc1c(NC(=O)Nc2cccc(C(F)(F)F)c2)c(=O)n(-c2ccccc2)n1C	0	-2	/	-5	66*
Nc1nonc1C(=O)N/N=C/c1cc(Br)ccc1O	0	/	-1.1	101*	-4
SMILES	Efflux pump mplx	Cardio protect	Cl transport mod	Calb FLC	PHOSPHO1 inh
CCOC(=O)COn1c(-c2cccc(Cl)c2)nc2ccc([N+](=O)[O-])cc21	0	-29	0.054	7	65*
CC(OC(=O)C1CCC1)C(=O)Nc1cc(Cl)cc(Cl)c1 (centres undefined)	0	-19	/	0	/
CCCCCCCc1nc2c(=O)n(C)c3ccccc3c2o1	0	-6	-0.43	1	63*
O=C(Sc1cccc2cccnc12)c1ccc(F)cc1	/	/	64*	/	-86
CCCS(=O)(=O)Nc1ccc(N2CCCCC2)c(S(=O)(=O)Nc2ccccc2OC)c1	/	-5	/	/	/
COc1ccc(Cc2nc3ccc(C(=O)NCC4COCCO4)cc3o2)cc1OC (centres undefined)	0	5	/	5	30
O=C(c1cc2nc(-c3cccs3)cc(C(F)(F)Cl)n2n1)N1CCCc2ccccc21	0	-15	/	-5	-21
CCOc1cc(N2CCOCC2)c(OCC)cc1NC(=O)Cc1cccc(OC)c1	0	11	0.083	25	39
CCOc1cccc(/C=N/Nc2ccc(S(=O)(=O)N(CC)CC)cn2)c1O	0	57*	1.4	26	-2
CCOC(=O)CCC(=O)Nc1cc(S(=O)(=O)N2CCOCC2)ccc1N1CCCCC1	0	10	/	/	/
Cc1ccc(-c2nc(C)sc2CC(=O)OCC(=O)Nc2ccc(F)c(Cl)c2)cc1	0	-8	/	0	/
COCCNC(=S)Nc1ccc(Cl)c(Cl)c1	0	-3	0.09	3	64*
COc1cccc(-c2cc3nc(C)c(C)c(N4CCN(C(=O)c5ccoc5)CC4)n3n2)c1	/	56*	/	/	/
Brc1ccc(CSc2ccc3nnc(-c4cccnc4)n3n2)cc1	0	68*	-2.3	-12	7
Cc1ccc(Nc2nc(CSc3nnc(-c4ccncc4)n3C)cs2)cc1	0	-14	-2.8	-1	-29
CCN(CC(=O)Nc1ccccc1OC)C(=O)CSCC(=O)Nc1ccc(OC)cc1	0	1	/	-2	/
CCN(C(=O)CSc1nnc(Cc2cccc3ccccc23)n1N)C1CCS(=O)(=O)C1 (centres undefined)	0	-14	-0.59	-4	0
Cc1c(NC(=O)Cn2[nH]c(=O)c3ccccc3c2=O)c(=O)n(-c2ccccc2)n1C	0	64*	/	11	-15
CCOC(=O)c1c(N)sc(=S)c2c1CCC2	0	8	/	17	60*
CCCCn1c(N)c(N(CC(C)C)C(=O)c2ccc(-c3ccc(C(C)=O)cc3)o2)c(=O)[nH]c1=O	0	0	/	-7	/
COCCn1c(SCC(=O)c2ccc(Cl)cc2)nnc1C(C)C	0	8	-0.4	7	75*
FC(F)(F)c1ccccc1-n1c(-c2cnccn2)n[nH]c1=S	0	4	0.09	41	74*
Cc1ccc(NC(=O)CSc2nccc(=O)[nH]2)c(S(=O)(=O)N2CCOCC2)c1	0	-4	0.044	3	64*
COc1cc(OC)c2cc(C(=O)N/N=C/c3ccccc3O)[nH]c2c1	0	57*	/	81*	18
O=c1cc(-c2ccccc2)c2cc(Cl)c(O)c(CN3CCOCC3)c2o1	0	-4	-0.54	0	16
CC/C(=N\NC(=S)Nc1cc(C)ccc1C)c1ccc(OC(F)F)cc1	0	8	7.7*	-5	-7
COc1ccc2ccccc2c1C1CC(=O)N2CN(C)CSC2=C1C#N (centres undefined)	0	3	0.52	17	54
Cc1nc(C)c(C(=O)N/N=C/c2cc(Br)ccc2O)s1	0	37	0.58	89*	10
CC(C)c1ccc(N2C(=O)CC(Sc3ncn[nH]3)C2=O)cc1 (centres undefined)	0	-20	/	-1	93*
Cc1ccc(OCc2cc(C(=O)NCc3ccc(OC(F)(F)F)cc3)no2)cn1	0	-5	/	9	17
